Structures are written as SMILES. In all, about 72,000 compounds went through this assay and about 710 (0.99%) were called active. Roughly 7% stayed inconclusive and do not appear here. The full list was thinned out, with actives kept by preference. Values without a mark were called inactive. Calls follow the shape of the dose curve; as a rule, active = well fitted inhibition curve with a large enough effect; inconclusive = small, poorly fitted or top-dose-only effect; inactive = no such curve, though single readings can be large or run the other way.
% is scaled to controls: 0 for no effect and ±100 for the full control effect; potency is read from the fitted curve at half-maximal effect.

The nature of the test: qHTS Assay for Inhibitors of the ERK Signaling Pathway using a Homogeneous Screening Assay. Also: nearly all actives have a fitted effect of over 55% in size. The following applies: HEK293-V1b, vasopressin-stimulated pERK AlphaScreen; series mostly up to 57.5 µM; activity, negative = inhibition: at the top concentration. From the text:
qHTS Assay for Inhibitors of the ERK Signaling Pathway using a Homogeneous Screening Assay; also: nearly all actives have a fitted effect of over 55% in size
NIH Chemical Genomics Center [NCGC]
NIH Molecular Libraries Screening Centers Network [MLSCN]
Assay Submitter (PI): Dr. Wei Zheng, NCGC/NIH
The Ras/extracellular-signal-regulated kinase (ERK) mitogen activated protein (MAP) kinase signaling pathway (ERK1/2 cascade) plays is a key role in transmitting signals from the cell surface to the nucleus (Nishida and Gotoh 1993; Chang and Karin, 2001). The cascade is initiated by the small G-protein Ras, which recruits Raf […], where activation occurs. Alternatively, this pathway can be activated by elevating intracellular cAMP.
Activation of the ERK pathway is essential in increased cell division and cell survival. Sustained and constitutive activation of the ERK pathway, however, has been linked to uncontrolled cell proliferation, increased cell survival, and tumor progression. Thus, the ERK has been as an attractive target for cancer chemotherapy in the past few years (Sebolt-Leopold and Herrera, 2004). Given its physiological and pathological importance, assessment of ERK phosphorylation has been broadly performed in both basic research and drug discovery. Most assays for the measurement of ERK phosphorylation use the antibody-based detection methods, such as western blot and ELISA. These assays require multiple reagent additions with cell wash steps and are not suitable for high throughout screening.
The current cell-based ERK phosphorylation assay was performed using AlphaScreen platform. AlphaScreen is a two bead-based proximity-dependent chemical energy transfer luminescent assay platform. The assay reagents (ERK SureFire(TM) kit) were supplied from TGR BioSciences (Australia). In the presence of specific antibodies, phosphorylated ERK will bring "donor" and "acceptor" beads to a proximity range (<200 nm), and subsequently lead a chemical luminescent reaction upon exciting donor beads with 680 nm laser. To exclude the assay-related false positives, we used a biotinylated rabbit IgG to perform counter-screen. The biotinylated antibody mimics the phosphorylated ERK1/2 for bringing streptavidin coated beads and protein-A coated beads to a proximity range for the AlphaScreen detection.
NCGC Assay Protocol Summary:
HEK293 cells stably expressing type-1 vasopressin receptor (V1b) were maintained in DMEM medium (Invitrogen, Carlsbad, CA) at 37C under a humidified atmosphere containing 5% CO2 and 95% air. The medium contained 10% FBS, 2 mM L-glutamine, non-essential amino acid, pyruvate and 50 U/ml penicillin and 50 ug/ml streptomycin (Invitrogen). The aliquots of frozen cells were stored at -135C and used for the compound screening. All compounds were screened as titrations from 0.6 nM to 46 uM final concentration. Vasopressin was used to stimulate the ERK phosphorylation pathway. The ERK phosphorylation in cells was determined using an AlphaScreen assay kit provided by PerkinElmer. Data were normalized to the controls for basal activity (DMSO only) and 100% activation (25 nM vasopressin). AC50 values were determined from concentration-response data modeled with the standard Hill equation.
(1) Seed 4 ul/well of resuspended frozen HEK293 cells containing 2000 cells in white 1536-well plates for overnight with 1% FBS at 37C under a humidified atmosphere containing 5% CO2 and 95% air.
(2) Add 23 nL compounds in DMSO solution. The final titration was 0.6 nM to 46 uM.
(3) Incubate at 37C for 30 min.
(4) Dispense 0.5uL vasopressin (25 nM in final)
(5) Incubate at 37C for 5 min.
(6) Dispense 0.5uL of 1:2 diluted 5x lysis buffer.
(7) Incubate at 37C for 10 min.
(8) Dispense 1.5uL of mixture of activation buffer and reaction buffer with AlphaScreen beads (streptavidin donor beads and protein-A acceptor beads, 10 ng/well for each).
(9) Incubate at room temperature for 5 hr.
(10) Detect the assay plate in an EnVision plate reader (PerkinElmer) using the AlphaScreen detection mode.
[…]
A general note: Quantitative high-throughput screening tests each substance at several concentrations.
Take `N#Cc1c(Cl)c(Cl)c(Cl)c(C#N)c1Cl`: the Potency was 2 µM (active).

Consider `CNCC[C@H](Oc1ccc(C(F)(F)F)cc1)c1ccccc1`, for which the Potency result was “inactive”.

With `BrC1C(Br)C(Br)C(Br)C(Br)C1Br` (stereo not given), the “activity, negative = inhibition” value is 41.9%.

With `CSC1=NP(=S)(SC)N(C)c2nc3n(c21)CCC3` (stereo not given), the Potency was 15.8 µM (active).

Consider `O=[N+]([O-])c1ccc(Cl)c(Cl)c1`, for which the “activity, negative = inhibition” value was 21.3%.

Take `CNC(C)[C@@H](O)c1ccccc1` (stereo not given in full): the “activity, negative = inhibition” value is 4.53%.

Regarding `Clc1cccc(Cl)c1Cl`, the “activity, negative = inhibition” value was -11.6%.

`C[C@]12CC[C@H](O)CC1=CC[C@@H]1[C@H]2CC[C@]2(C)C(=O)CC[C@H]12`: the “activity, negative = inhibition” value was 14.5%.

For the compound `C[N+]1(C)C2CC(OC(=O)C(CO)c3ccccc3)CC1[C@@H]1O[C@H]21` (stereo not given in full), the Potency entry is “inactive”.

Take `C[C@H](CCC(=O)O)[C@H]1CC[C@@H]2[C@H]3CC[C@H]4C[C@H](O)CC[C@@]4(C)[C@@H]3CC[C@@]21C`: the activity, negative = inhibition was -8.67% [at 11.5 µM].

Take `CC(C)(Cc1c[nH]c2ccc(Cl)cc12)NCCOc1ccccc1OCC1CC1`: the Potency was 39.8 µM (active).

Regarding `COC1CC(OC2CC[C@@]3(C=O)C4CC[C@]5(C)C(C6=CC(=O)OC6)CC[C@@]5(O)C4CC[C@]3(O)C2)OC(C)C1O` (stereo not given in full), the “activity, negative = inhibition” value is 3.45%.

In the case of `CN1[C@@H]2CC[C@H]1CC(NC(=O)c1nn(C)c3ccccc13)C2` (stereo not given in full), the “activity, negative = inhibition” value is 28.8%.

As to `CN1[C@@H]2CC[C@H]1CC(OC(=O)c1cc(Cl)cc(Cl)c1)C2` (stereo not given in full), the “activity, negative = inhibition” value was 11.3%.

As to `CC(C)C(N)C(=O)OCCOCn1cnc2c(=O)[nH]c(N)nc21` (stereo not given), the “activity, negative = inhibition” value was 22.7%.

The values are drawn from PubChem BioAssay AID995 (National Center for Advancing Translational Sciences (NCATS), 2007).
